± gives the standard deviation.
These compounds were tested on RAW-Dual (murine macrophage reporter line) (assay: IRF reporter (Lucia luciferase) activity fold change vs agonist alone; higher = enhanced IRF activity). Conditions: modulator concentration 10 µM; agonist: LPS 0.1 ug/mL.
In short: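 RAW-Dual murine macrophage reporter cells were plated at 50 000 per well in 384-well plates, pin-transferred compound to 10 μM final, and pre-incubated for 1 hour at 37 °C before a PRR agonist was added and the cells incubated overnight. NF-κB activity was read from supernatant SEAP with QUANTI-Blue at 620 nm absorbance, and IRF activity from Lucia luciferase with QUANTI-Luc by luminescence. Each signal was expressed as fold change by dividing by the mean agonist-only control on the same plate. Two replicate plates were averaged, with errors obtained by propagation.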
O=C(CCn1c(=O)oc2ccccc21)Nc1ccccc1 was tested, and the IRF reporter was 1.16 ± 0.19. With O=C(Nc1ccncc1)c1ccc(OCC2CCOCC2)nc1 the IRF reporter was 1.28 ± 0.11. For CNCC[C@@H](Oc1ccccc1C)c1ccccc1.Cl, the IRF reporter was 0.95 ± 0.041. Brc1ccc2ncnc(Nc3ccccc3)c2c1 was tested, and the IRF reporter was 0.629 ± 0.039. With O=C(NC12CC3CC(CC(C3)C1)C2)N1CCOCC1 the IRF reporter was 1.22 ± 0.21. With Cc1cc(NC2CCCC2)nc2ccccc12 the IRF reporter was 1.88 ± 0.28. O=C(CCC(=O)OCC(=O)c1cccs1)Nc1ccc(Oc2ccccc2)cc1 showed an IRF reporter of 1.22 ± 0.085. COC(=O)C1C(=O)C(=CNCc2ccccc2)C(=O)CC1(C)C (stereo not drawn) showed an IRF reporter of 1.06 ± 0.049. Cc1cnc(NC(=O)C2=C(O)c3ccccc3S(=O)(=O)N2C)s1 was tested, and the IRF reporter was 1.15 ± 0.29. With NNC(=O)CN1C(=O)C2CC=C(Cl)CC2C1=O (stereo not drawn) the IRF reporter was 1.06 ± 0.058. O=C(COc1ccc2ccccc2c1)Nc1cnoc1 was tested, and the IRF reporter was 1.05 ± 0.17. Work on Br.Fc1ccc(-c2csc(Nc3ccc4c(c3)OCO4)n2)cc1 yielded an IRF reporter of 1.03 ± 0.076. Cc1occc1C(=O)Nc1ccc([N+](=O)[O-])cc1Cl gave an IRF reporter of 0.931 ± 0.12. With Cn1cnc2cc(NCc3ccc(Br)cc3)ccc21 the IRF reporter was 1.06 ± 0.21. C[C@H](NC(=O)C(=O)Nc1ccccc1C(C)(C)C)C(=O)N[C@@H](CC(=O)O)C(=O)COc1c(F)c(F)cc(F)c1F showed an IRF reporter of 0.839 ± 0.14. O=C(NCCc1csc(-c2ccc(F)cc2)n1)c1ccc(Br)cc1 was tested, and the IRF reporter was 1.07 ± 0.11. Compound CCN(CC)Cc1cc(Nc2ccnc3cc(Cl)ccc23)ccc1O.Cl.Cl.O.O has an IRF reporter of 1.22 ± 0.24. In the case of CC1(C)CCC2(C(=O)O)CCC3(C)C(=CCC4C5(C)CCC(O)C(C)(C)C5CCC43C)C2C1 (stereo not drawn), the IRF reporter is reported as 1.3 ± 0.18. NNC(=O)c1ccncc1 gave an IRF reporter of 1.42 ± 0.12. For O=C(Nc1ccccn1)NC1CCS(=O)(=O)C1 (stereo not drawn), the IRF reporter was 1.34 ± 0.085. In the case of Cc1ccccc1CC(CC(=O)O)C(=O)O (stereo not drawn), the IRF reporter is reported as 1.21 ± 0.12. Compound COc1ccc(Cn2cc3c(-c4ccc(F)cc4)nnc-3c3cc(OC)c(OC)cc32)cc1 has an IRF reporter of 2.42 ± 0.18. Compound CC(C)c1ccc(N(CC(=O)NCCSCc2ccc(Cl)cc2)S(C)(=O)=O)cc1 has an IRF reporter of 1.14 ± 0.066. Work on Nc1ccc(C=Cc2ccccc2)cc1 yielded an IRF reporter of 0.857 ± 0.089. COc1nn(C)cc1C(=O)Nc1ccc(C(=O)NCCN2CCOCC2)cc1 gave an IRF reporter of 1.28 ± 0.096. Work on CC12CCC(=O)C=C1C=CC1C2CCC2(C)C1CCC21CCC(=O)O1 (stereo not drawn) yielded an IRF reporter of 1.1 ± 0.21. CC(=O)Nc1cc2nc3ccccc3nc2cc1NC(C)=O was tested, and the IRF reporter was 1.05 ± 0.092. In the case of C[C@H](Nc1ncnc2[nH]cnc12)c1cc2cccc(Cl)c2c(=O)n1-c1ccccc1, the IRF reporter is reported as 0.991 ± 0.095. In the case of COc1ccc(C(=O)Nc2cc(C)nc3c(C)cc(C)cc23)cc1OC, the IRF reporter is reported as 0.767 ± 0.15. CS(=O)(=O)N(CC(=O)NCCSCc1cccc(Cl)c1)c1cccc(Cl)c1 showed an IRF reporter of 1.08 ± 0.11. Compound O=C(O)CCCCC1SCC2NC(=O)NC21 (stereo not drawn) has an IRF reporter of 1.18 ± 0.075. For COc1ccc(NC(=O)CN(c2ccc(C)c(C)c2)S(C)(=O)=O)cc1, the IRF reporter was 1.46 ± 0.084. For O=C(CCCN1CCC(O)(c2ccc(Cl)cc2)CC1)c1ccc(F)cc1, the IRF reporter was 1.36 ± 0.092. Cn1nc(CNS(=O)(=O)c2cccc(C(F)(F)F)c2)c2c1CCOC2 gave an IRF reporter of 1.05 ± 0.13. Compound CC1CCN(C2CC(=O)N(c3ccc(S(=O)(=O)N4CCOCC4)cc3)C2=O)CC1 (stereo not drawn) has an IRF reporter of 1.33 ± 0.096. COc1ccc2cc1Oc1ccc(cc1)C[C@H]1c3c(cc4c(c3Oc3cc5c(cc3OC)CCN(C)[C@@H]5C2)OCO4)CCN1C gave an IRF reporter of 0.931 ± 0.099. In the case of COc1ccc(C(=O)ON=C(N)c2ccc(OC)c(OC)c2)cc1OC, the IRF reporter is reported as 1.1 ± 0.07. Work on Cc1ccc(S(=O)(=O)NC(=O)NN2CC3CCCC3C2)cc1 (stereo not drawn) yielded an IRF reporter of 1.23 ± 0.46. CCc1cnn2c(NCc3ccc[n+]([O-])c3)cc(N3CCCC[C@H]3CCO)nc12 showed an IRF reporter of 0.0353 ± 0.0054.

Same assay, conditions: modulator concentration 10 µM; agonist: MPLA […]
With O=C(CCn1c(=O)oc2ccccc21)Nc1ccccc1 the IRF reporter was 1.06 ± 0.13. For O=C(Nc1ccncc1)c1ccc(OCC2CCOCC2)nc1, the IRF reporter was 1.24 ± 0.34. In the case of CNCC[C@@H](Oc1ccccc1C)c1ccccc1.Cl, the IRF reporter is reported as 0.792 ± 0.16. Brc1ccc2ncnc(Nc3ccccc3)c2c1 showed an IRF reporter of 0.731 ± 0.08. Work on O=C(NC12CC3CC(CC(C3)C1)C2)N1CCOCC1 yielded an IRF reporter of 1.32 ± 0.17. Cc1cc(NC2CCCC2)nc2ccccc12 was tested, and the IRF reporter was 2.72 ± 0.43. O=C(CCC(=O)OCC(=O)c1cccs1)Nc1ccc(Oc2ccccc2)cc1 was tested, and the IRF reporter was 1.38 ± 0.13. COC(=O)C1C(=O)C(=CNCc2ccccc2)C(=O)CC1(C)C (stereo not drawn) gave an IRF reporter of 0.992 ± 0.066. Work on Cc1cnc(NC(=O)C2=C(O)c3ccccc3S(=O)(=O)N2C)s1 yielded an IRF reporter of 0.987 ± 0.089. For NNC(=O)CN1C(=O)C2CC=C(Cl)CC2C1=O (stereo not drawn), the IRF reporter was 0.917 ± 0.18. O=C(COc1ccc2ccccc2c1)Nc1cnoc1 was tested, and the IRF reporter was 0.942 ± 0.1. Br.Fc1ccc(-c2csc(Nc3ccc4c(c3)OCO4)n2)cc1 was tested, and the IRF reporter was 1.29 ± 0.12. In the case of Cc1occc1C(=O)Nc1ccc([N+](=O)[O-])cc1Cl, the IRF reporter is reported as 0.874 ± 0.2. With Cn1cnc2cc(NCc3ccc(Br)cc3)ccc21 the IRF reporter was 1.13 ± 0.25. C[C@H](NC(=O)C(=O)Nc1ccccc1C(C)(C)C)C(=O)N[C@@H](CC(=O)O)C(=O)COc1c(F)c(F)cc(F)c1F showed an IRF reporter of 1.07 ± 0.14. O=C(NCCc1csc(-c2ccc(F)cc2)n1)c1ccc(Br)cc1 was tested, and the IRF reporter was 1.19 ± 0.15. In the case of CCN(CC)Cc1cc(Nc2ccnc3cc(Cl)ccc23)ccc1O.Cl.Cl.O.O, the IRF reporter is reported as 1.16 ± 0.46. For CC1(C)CCC2(C(=O)O)CCC3(C)C(=CCC4C5(C)CCC(O)C(C)(C)C5CCC43C)C2C1 (stereo not drawn), the IRF reporter was 1.24 ± 0.18. For NNC(=O)c1ccncc1, the IRF reporter was 1.11 ± 0.14. Work on O=C(Nc1ccccn1)NC1CCS(=O)(=O)C1 (stereo not drawn) yielded an IRF reporter of 1.23 ± 0.23. With Cc1ccccc1CC(CC(=O)O)C(=O)O (stereo not drawn) the IRF reporter was 1.3 ± 0.19. With COc1ccc(Cn2cc3c(-c4ccc(F)cc4)nnc-3c3cc(OC)c(OC)cc32)cc1 the IRF reporter was 3 ± 0.35. CC(C)c1ccc(N(CC(=O)NCCSCc2ccc(Cl)cc2)S(C)(=O)=O)cc1 gave an IRF reporter of 1.07 ± 0.13. Nc1ccc(C=Cc2ccccc2)cc1 was tested, and the IRF reporter was 0.719 ± 0.056. COc1nn(C)cc1C(=O)Nc1ccc(C(=O)NCCN2CCOCC2)cc1 showed an IRF reporter of 1.13 ± 0.23. Compound CC12CCC(=O)C=C1C=CC1C2CCC2(C)C1CCC21CCC(=O)O1 (stereo not drawn) has an IRF reporter of 1.06 ± 0.12. Work on CC(=O)Nc1cc2nc3ccccc3nc2cc1NC(C)=O yielded an IRF reporter of 0.988 ± 0.3. C[C@H](Nc1ncnc2[nH]cnc12)c1cc2cccc(Cl)c2c(=O)n1-c1ccccc1 showed an IRF reporter of 1.1 ± 0.093. For COc1ccc(C(=O)Nc2cc(C)nc3c(C)cc(C)cc23)cc1OC, the IRF reporter was 0.746 ± 0.07. Work on CS(=O)(=O)N(CC(=O)NCCSCc1cccc(Cl)c1)c1cccc(Cl)c1 yielded an IRF reporter of 1.24 ± 0.42. In the case of O=C(O)CCCCC1SCC2NC(=O)NC21 (stereo not drawn), the IRF reporter is reported as 1.12 ± 0.25. Compound COc1ccc(NC(=O)CN(c2ccc(C)c(C)c2)S(C)(=O)=O)cc1 has an IRF reporter of 1.53 ± 0.14. With O=C(CCCN1CCC(O)(c2ccc(Cl)cc2)CC1)c1ccc(F)cc1 the IRF reporter was 1.38 ± 0.13. Compound Cn1nc(CNS(=O)(=O)c2cccc(C(F)(F)F)c2)c2c1CCOC2 has an IRF reporter of 1.12 ± 0.11. With CC1CCN(C2CC(=O)N(c3ccc(S(=O)(=O)N4CCOCC4)cc3)C2=O)CC1 (stereo not drawn) the IRF reporter was 0.995 ± 0.23. With COc1ccc2cc1Oc1ccc(cc1)C[C@H]1c3c(cc4c(c3Oc3cc5c(cc3OC)CCN(C)[C@@H]5C2)OCO4)CCN1C the IRF reporter was 0.889 ± 0.12. COc1ccc(C(=O)ON=C(N)c2ccc(OC)c(OC)c2)cc1OC showed an IRF reporter of 1.13 ± 0.11. Work on Cc1ccc(S(=O)(=O)NC(=O)NN2CC3CCCC3C2)cc1 (stereo not drawn) yielded an IRF reporter of 1.14 ± 0.088. For CCc1cnn2c(NCc3ccc[n+]([O-])c3)cc(N3CCCC[C@H]3CCO)nc12, the IRF reporter was 0.0374 ± 0.0047.

Reference: the supplement of paper PMC10646978
